Measured values reported in PubChem BioAssay (NCI).
The panel holds about 79,000 compounds, 15% with a hit somewhere; the sample as a whole holds those more often. A number with no mark means an inactive call. The source made the active and inactive calls. Cut-off read from the data, not from the text of the source: active = growth inhibition above about 70%; inactive = the rest.

What was measured:
[1] = NCI Yeast Anticancer Drug Screen. Data for the rad50 strain (AID 155);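 note: 0% = growth of vehicle-only cultures of the same strain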; details: S. cerevisiae rad50 strain growth inhibition, stronger effect = higher value
Summary of the method: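 Readout: growth inhibition relative to vehicle-treated cultures. Compound exposure was carried out in a genetically defined yeast strain deficient in DNA damage repair.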

[2] = NCI Yeast Anticancer Drug Screen. Data for the mec2-1 strain (AID 157); details: S. cerevisiae mec2-1 strain, stronger effect = higher value
Summary of the method: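 Vehicle-treated cultures served as reference for growth inhibition of compound-exposed mec2-1 yeast.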

[3] = NCI Yeast Anticancer Drug Screen. Data for the sgs1 mgt1 strain (AID 161);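 note: 0% = growth of cultures given vehicle only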; details: S. cerevisiae sgs1 mgt1 strain, stronger effect = higher value
Summary of the method: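 Inhibition of yeast growth, normalised to vehicle-treated controls, is reported for a strain bearing genetic alterations in DNA damage repair.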

[4] = NCI Yeast Anticancer Drug Screen. Data for the cln2 rad14 strain (AID 165);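 note: 0% = growth equal to vehicle treated cultures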; details: S. cerevisiae cln2 rad14 strain, stronger effect = higher value
Summary of the method: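 Each compound was tested on cln2 rad14 yeast. Inhibition of growth was calculated against vehicle-exposed controls.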

[5] = NCI Yeast Anticancer Drug Screen. Data for the bub3 strain (AID 167); details: S. cerevisiae bub3 mutant strain, stronger effect = higher value
Summary of the method: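 Readout: yeast growth inhibition, expressed relative to vehicle-only wells. The test organism is a mutant strain from a panel with lesions in DNA repair or checkpoint genes.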

[6] = NCI Yeast Anticancer Drug Screen. Data for the mlh1 rad18 strain (AID 175); details: S. cerevisiae mlh1 rad18 strain growth inhibition, stronger effect = higher value
Summary of the method: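 Vehicle-treated cultures served as the reference for growth inhibition in a yeast strain carrying DNA damage repair alterations exposed to each compound.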

[7] = at 5.0 µM (retest, dose inferred, filed as 0.5)
[8] = at 50.0 µM (retest, dose inferred, filed as 5.0)

## OC(CCN1CCOCC1)(c1cccc(Cl)c1)C1CCCCC1 (stereo not given)
[1]; [7]
  growth inhibition: 3%
[1]; [8]
  growth inhibition: 45%
[1]; at 50.0 µM
  growth inhibition: 72.1% (active)
[2]; [7]
  growth inhibition: 1%
[2]; [8]
  growth inhibition: 19%
[2]; at 50.0 µM
  growth inhibition: -0.6%
[3]; [7]
  growth inhibition: 0%
[3]; [8]
  growth inhibition: 73% (active)
[3]; at 50.0 µM
  growth inhibition: 45.7%
[4]; [7]
  growth inhibition: 2%
[4]; [8]
  growth inhibition: 40%
[4]; at 50.0 µM
  growth inhibition: -26.9%
[5]; [7]
  growth inhibition: 2%
[5]; [8]
  growth inhibition: 68%
[5]; at 50.0 µM
  growth inhibition: 75.4% (active)
[6]; [7]
  growth inhibition: 2%
[6]; [8]
  growth inhibition: 58%
[6]; at 50.0 µM
  growth inhibition: 40.8%

## COc1ccnc(-c2cc(OC)cc(/C(N)=N/O)n2)c1
[1]; [7]
  growth inhibition: 2%
[1]; [8]
  growth inhibition: 59%
[1]; at 50.0 µM
  growth inhibition: 96.8% (active)
[2]; [7]
  growth inhibition: -4%
[2]; [8]
  growth inhibition: 83% (active)
[2]; at 50.0 µM
  growth inhibition: 93.1% (active)
[3]; [7]
  growth inhibition: -2%
[3]; [8]
  growth inhibition: 63%
[3]; at 50.0 µM
  growth inhibition: 96% (active)
[4]; [7]
  growth inhibition: -5%
[4]; [8]
  growth inhibition: 62%
[4]; at 50.0 µM
  growth inhibition: 93.8% (active)
[5]; [7]
  growth inhibition: -3%
[5]; [8]
  growth inhibition: 54%
[5]; at 50.0 µM
  growth inhibition: 88.7% (active)
[6]; [7]
  growth inhibition: -4%
[6]; [8]
  growth inhibition: 77% (active)
[6]; at 50.0 µM
  growth inhibition: 96.8% (active)

## CNC(=O)NC(c1cc(OC)c(OC)c(OC)c1)c1cc2c(cc1O)OCO2 (stereo not given)
[1]; [7]
  growth inhibition: -15%
[1]; [8]
  growth inhibition: -9%
[1]; at 50.0 µM
  growth inhibition: 17.2%
[2]; [7]
  growth inhibition: -1%
[2]; [8]
  growth inhibition: -8%
[2]; at 50.0 µM
  growth inhibition: 13.4%
[3]; [7]
  growth inhibition: -14%
[3]; [8]
  growth inhibition: 5%
[3]; at 50.0 µM
  growth inhibition: -0.1%
[4]; [7]
  growth inhibition: -28%
[4]; [8]
  growth inhibition: -15%
[4]; at 50.0 µM
  growth inhibition: 23.6%
[5]; [7]
  growth inhibition: -16%
[5]; [8]
  growth inhibition: -4%
[5]; at 50.0 µM
  growth inhibition: -1.6%
[6]; [7]
  growth inhibition: -19%
[6]; [8]
  growth inhibition: -5%
[6]; at 50.0 µM
  growth inhibition: 16.8%

## CCCCCCCCCCC(O)CN1CCN(c2cccc(Cl)c2)CC1 (stereo not given)
[1]; [7]
  growth inhibition: 95% (active)
[1]; [8]
  growth inhibition: 98% (active)
[1]; at 50.0 µM
  growth inhibition: 98.9% (active)
[2]; [7]
  growth inhibition: 99% (active)
[2]; [8]
  growth inhibition: 99% (active)
[2]; at 50.0 µM
  growth inhibition: 98.7% (active)
[3]; [7]
  growth inhibition: 99% (active)
[3]; [8]
  growth inhibition: 99% (active)
[3]; at 50.0 µM
  growth inhibition: 99.2% (active)
[4]; [7]
  growth inhibition: 97% (active)
[4]; [8]
  growth inhibition: 98% (active)
[4]; at 50.0 µM
  growth inhibition: 97.2% (active)
[5]; [7]
  growth inhibition: 96% (active)
[5]; [8]
  growth inhibition: 99% (active)
[5]; at 50.0 µM
  growth inhibition: 90.3% (active)
[6]; [7]
  growth inhibition: 99% (active)
[6]; [8]
  growth inhibition: 99% (active)
[6]; at 50.0 µM
  growth inhibition: 99.2% (active)

## CC(C)c1cc2c(cc1O)C[C@@]1(O)CCCC(C)(C)C1CC2 (stereo not given in full)
[1]; [7]
  growth inhibition: 8%
[1]; [8]
  growth inhibition: 97% (active)
[1]; at 50.0 µM
  growth inhibition: 90.6% (active)
[2]; [7]
  growth inhibition: 3%
[2]; [8]
  growth inhibition: 97% (active)
[2]; at 50.0 µM
  growth inhibition: 92.3% (active)
[3]; [7]
  growth inhibition: 3%
[3]; [8]
  growth inhibition: 92% (active)
[3]; at 50.0 µM
  growth inhibition: 91.2% (active)
[4]; [7]
  growth inhibition: -16%
[4]; [8]
  growth inhibition: 96% (active)
[4]; at 50.0 µM
  growth inhibition: 90% (active)
[5]; [7]
  growth inhibition: 7%
[5]; [8]
  growth inhibition: 96% (active)
[5]; at 50.0 µM
  growth inhibition: 91.2% (active)
[6]; [7]
  growth inhibition: 10%
[6]; [8]
  growth inhibition: 95% (active)
[6]; at 50.0 µM
  growth inhibition: 90.2% (active)

## Cc1cccc2c(=O)c3ccccc3oc12
[1]; [7]
  growth inhibition: 5%
[1]; [8]
  growth inhibition: 42%
[1]; at 50.0 µM
  growth inhibition: 47.5%
[2]; [7]
  growth inhibition: 2%
[2]; [8]
  growth inhibition: 11%
[2]; at 50.0 µM
  growth inhibition: 17.2%
[3]; [7]
  growth inhibition: -1%
[3]; [8]
  growth inhibition: 18%
[3]; at 50.0 µM
  growth inhibition: 15.4%
[4]; [7]
  growth inhibition: 12%
[4]; [8]
  growth inhibition: -1%
[4]; at 50.0 µM
  growth inhibition: -63.5%
[5]; [7]
  growth inhibition: 9%
[5]; [8]
  growth inhibition: 19%
[5]; at 50.0 µM
  growth inhibition: 14.5%
[6]; [7]
  growth inhibition: 9%
[6]; [8]
  growth inhibition: 11%
[6]; at 50.0 µM
  growth inhibition: 3.5%

## COc1ccc(/C(C#N)=C(/N)SCc2ccccc2Cl)cc1
[1]; [7]
  growth inhibition: -3%
[1]; [8]
  growth inhibition: 14%
[1]; at 50.0 µM
  growth inhibition: 90.9% (active)
[2]; [7]
  growth inhibition: -2%
[2]; [8]
  growth inhibition: 14%
[2]; at 50.0 µM
  growth inhibition: 64.9%
[3]; [7]
  growth inhibition: 10%
[3]; [8]
  growth inhibition: 36%
[3]; at 50.0 µM
  growth inhibition: 97.2% (active)
[4]; [7]
  growth inhibition: -7%
[4]; [8]
  growth inhibition: 15%
[4]; at 50.0 µM
  growth inhibition: 66.8%
[5]; [7]
  growth inhibition: 3%
[5]; [8]
  growth inhibition: 49%
[5]; at 50.0 µM
  growth inhibition: 83.5% (active)
[6]; [7]
  growth inhibition: -1%
[6]; [8]
  growth inhibition: 34%
[6]; at 50.0 µM
  growth inhibition: 90% (active)

## COc1ccc(C(C)(C)c2cc3c(cc2OCCO)OCO3)cc1
[1]; [7]
  growth inhibition: -1%
[1]; [8]
  growth inhibition: 82% (active)
[1]; at 50.0 µM
  growth inhibition: 89.8% (active)
[2]; [7]
  growth inhibition: 1%
[2]; [8]
  growth inhibition: 90% (active)
[2]; at 50.0 µM
  growth inhibition: 92.2% (active)
[3]; [7]
  growth inhibition: 4%
[3]; [8]
  growth inhibition: 92% (active)
[3]; at 50.0 µM
  growth inhibition: 97% (active)
[4]; [7]
  growth inhibition: 0%
[4]; [8]
  growth inhibition: 70% (active)
[4]; at 50.0 µM
  growth inhibition: 60.1%
[5]; [7]
  growth inhibition: 13%
[5]; [8]
  growth inhibition: 90% (active)
[5]; at 50.0 µM
  growth inhibition: 90.2% (active)
[6]; [7]
  growth inhibition: 1%
[6]; [8]
  growth inhibition: 94% (active)
[6]; at 50.0 µM
  growth inhibition: 93.3% (active)

## O=C1CSC(=S)N1/N=C/c1ccc(Cl)c([N+](=O)[O-])c1
[1]; [7]
  growth inhibition: 28%
[1]; [8]
  growth inhibition: 86% (active)
[1]; at 50.0 µM
  growth inhibition: 63.8%
[2]; [7]
  growth inhibition: 0%
[2]; [8]
  growth inhibition: 40%
[2]; at 50.0 µM
  growth inhibition: 52.1%
[3]; [7]
  growth inhibition: 2%
[3]; [8]
  growth inhibition: 77% (active)
[3]; at 50.0 µM
  growth inhibition: 27.4%
[4]; [7]
  growth inhibition: -16%
[4]; [8]
  growth inhibition: 40%
[4]; at 50.0 µM
  growth inhibition: -37.7%
[5]; [7]
  growth inhibition: -8%
[5]; [8]
  growth inhibition: 46%
[5]; at 50.0 µM
  growth inhibition: 57.9%
[6]; [7]
  growth inhibition: 2%
[6]; [8]
  growth inhibition: 91% (active)
[6]; at 50.0 µM
  growth inhibition: 61.2%

## CN(C)CCOC(=O)c1ccccc1
[1]; [7]
  growth inhibition: 3%
[1]; [8]
  growth inhibition: 88% (active)
[1]; at 50.0 µM
  growth inhibition: 49.4%
[2]; [7]
  growth inhibition: -6%
[2]; [8]
  growth inhibition: 42%
[2]; at 50.0 µM
  growth inhibition: 22.4%
[3]; [7]
  growth inhibition: -2%
[3]; [8]
  growth inhibition: 60%
[3]; at 50.0 µM
  growth inhibition: 24%
[4]; [7]
  growth inhibition: 0%
[4]; [8]
  growth inhibition: 81% (active)
[4]; at 50.0 µM
  growth inhibition: 27.1%
[5]; [7]
  growth inhibition: -7%
[5]; [8]
  growth inhibition: 71% (active)
[5]; at 50.0 µM
  growth inhibition: 37.2%
[6]; [7]
  growth inhibition: 2%
[6]; [8]
  growth inhibition: 78% (active)
[6]; at 50.0 µM
  growth inhibition: 42.2%
